# Laboratory results reported in PubChem BioAssay (NCI).
# This is part of a sample that, as a whole, favours compounds with a hit. Of some 83,000 tested, about 20% had one in any assay.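 Values shown are percent growth following 48 h exposure of cells in 96-well plates to a single concentration of compound; below 10 was considered active.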 Values without a mark were called inactive. Activity calls are given as the source filed them.
# Tests used:
# Assay in all cases: NCI-60 one-dose screen, 48 h (100 = growth as untreated, 0 = no growth, -100 = all killed)
# Conditions in all cases: 10 µM unless noted
# NCI-H23 lung = test system: NCI-H23 lung
# NCI-H226 lung = test system: NCI-H226 lung
# NCI-H460 lung = test system: NCI-H460 lung
# HOP-92 NSCLC = test system: HOP-92 NSCLC
# NCI-H522 lung = test system: NCI-H522 lung
# A549/ATCC NSCLC = test system: A549/ATCC NSCLC
# 786-0 renal = test system: 786-0 renal
# COLO 205 colon = test system: COLO 205 colon
# DU-145 prostate = test system: DU-145 prostate
# K-562 leukemia = test system: K-562 leukemia
# MALME-3M melanoma = test system: MALME-3M melanoma
# RXF 393 renal = test system: RXF 393 renal
# SF-268 CNS = test system: SF-268 CNS
# SF-295 CNS = test system: SF-295 CNS
# SF-539 CNS = test system: SF-539 CNS
# UACC-257 melanoma = test system: UACC-257 melanoma
# M14 melanoma = test system: M14 melanoma
# NCI-H322M lung = test system: NCI-H322M lung
# HOP-62 NSCLC = test system: HOP-62 NSCLC
# MDA-MB-231 breast = test system: MDA-MB-231 breast
Compound,growth (NCI-H23 lung) [%],growth (NCI-H226 lung),growth (NCI-H460 lung),growth (HOP-92 NSCLC),growth (NCI-H522 lung),growth (A549/ATCC NSCLC),growth (786-0 renal),growth (COLO 205 colon),growth (DU-145 prostate),growth (K-562 leukemia),growth (MALME-3M melanoma),growth (RXF 393 renal),growth (SF-268 CNS),growth (SF-295 CNS),growth (SF-539 CNS),growth (UACC-257 melanoma),growth (M14 melanoma),growth (NCI-H322M lung),growth (HOP-62 NSCLC),growth (MDA-MB-231 breast)
CC1=C(C(=O)c2ccccc2)C(c2ccc(-n3cncn3)cc2)n2c(nc3ccccc32)N1 (stereo not given),87.9,87.4%,80.5%,76.1%,83.2%,77.1%,96.8%,95.4%,71.7%,74.6%,81%,73.6%,77.1%,84%,39.1%,89.1%,99.2%,–,–,–
CC(=O)OCC1OC(OC2C(COC(C)=O)OC(n3cc(COc4ccc5ccc(=O)oc5c4)nn3)C(OC(C)=O)C2OC(C)=O)C(OC(C)=O)C(OC(C)=O)C1OC(C)=O (stereo not given),–,101%,108%,94.4%,71.3%,112%,96.4%,116%,108%,92.1%,101%,90.5%,91.8%,113%,100%,112%,107%,103%,103%,101%
Clc1ccc(-c2ccc(OCCCN3CCN(c4ccncc4)CC3)cc2)cc1,–,62.5%,-6.61% (active),15.9%,67.8%,59.1%,56.4%,-77.8% (active),69.1%,-45.6% (active),84.2%,15.3%,75.9%,40.6%,30%,90.2%,-54.6% (active),91%,54.3%,33.1%
Clc1cccc(-c2ccc(OCCCN3CCN(c4ccncc4)CC3)cc2)c1,–,41.3%,-67.5% (active),-1.12% (active),-4.23% (active),-11.9% (active),-79.5% (active),-86.1% (active),35.2%,-50.3% (active),-87% (active),-67.1% (active),33.1%,-80.8% (active),-81.2% (active),25.1%,-64.8% (active),53.4%,-49.1% (active),-83.4% (active)
COc1ccc2[nH]cc(-c3cc(N)n4nc(-c5cn(C)c6ccccc56)cc4n3)c2c1,–,-19.3% (active),-1.01% (active),-71% (active),-75.9% (active),-75.6% (active),-87.6% (active),-84.7% (active),-64.7% (active),4.69% (active),-75.5% (active),-83.9% (active),-11.7% (active),-81% (active),-82% (active),-86.2% (active),-91.1% (active),-97.2% (active),-66.4% (active),-44.8% (active)
Nc1nnc(-c2c[nH]c3ccc(Br)cc23)c(-c2c[nH]c3ncc(Br)cc23)n1,–,39.3%,27.7%,21.5%,30.9%,42.2%,34.7%,48.3%,55.7%,18.8%,39.2%,2.79% (active),47.7%,41.2%,41.5%,59.5%,38.6%,53.5%,49.4%,45.8%
Cn1cc(-c2nnc(N)nc2-c2c[nH]c3ccc(Br)cc23)c2cc(Br)cnc21,–,74%,62.1%,43.4%,6.2% (active),59.5%,46.2%,66.6%,75.8%,26.7%,69%,17.1%,71.3%,63.5%,63.6%,83.4%,57.2%,71.5%,70.7%,55.8%
COc1ccc(C(=O)/C=C/c2ccc(OC)c(OCc3ccccc3)c2)cc1OC,–,13.9%,4.04% (active),26.3%,-10.7% (active),8.7% (active),24.5%,20.1%,15.4%,13.2%,74.1%,-10.4% (active),21.1%,69%,-27.2% (active),42.7%,34.6%,13.5%,38.2%,17.9%
